High-throughput results: PubChem, several laboratories
Sampled rows, rich in hits. Any-hit rate of the full collection: about 2.5%.
Env fusion inh – inhibitors of HIV-1 Env-driven cell-cell fusion, primary screen, HeLa-JRFL effector, CEM21 target cells, luciferase. inhibition, % at 12.3 µM. 1.1% of 360,000 active. AID 651610, 2012;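 active = mean replicate inhibition score of at least 50 and every replicate individually at or above 50; inconclusive = only one of the two criteria met; inactive = mean below 50 and not all replicates reaching 50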
F508del corr – F508del CFTR correction, initial screen, CFBE line, single point; CFBE cells, YFP halide quenching; stimulated with forskolin plus potentiator P3; % fluorescence drop versus neutral controls; activity (quench increase), % at 7.58 µM; 0.36% of 350,000 active;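 active = mean added fluorescence quench of at least 8% versus neutral control, with both replicates also reaching 8%; inconclusive = only one of the mean or replicate conditions met; inactive = mean below 8% and not both replicates reaching 8%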;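 also: cells transiently co-express mutant CFTR-F508del with the halide-sensitive YFP; corrector assay measuring rescue of mutant channel to the surface after 24 h compound exposure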
GAA850 FXN act – FXN promoter activators, primary screen, cell-based, luciferase luminescence, HEK293 lucGAA850; 0.56% of 360,000 active; HEK293 lucGAA850 FXN promoter luciferase reporter, 24 h; percent of 10 µM SAHA response; AID 540364, 2011; activation, % at 6 µM;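 active = activation above the average of all compounds screened plus 3 SD, cutoff fixed separately per campaign, cut at about 7.5% in these data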
EWS-Fli block – EWS/Fli-driven NR0B1 reporter inhibitors, primary screen, A673 cells, NR0B1 luciferase, luminescence, MLPCN library | 0.67% of 350,000 active | viability-normalised | inhibition, % at 12.6 µM | AID 651661, 2012;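 active = mean inhibition of at least 50% after viability correction, with every replicate also passing that limit; inconclusive = mean reaches 50% but only one of two replicates passes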;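 also: firefly luciferase signal divided by Alamar Blue viability fluorescence both relative to DMSO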
PAX8 reporter – inhibitors of PAX8-driven TPO luciferase reporter, primary screen, RMG-I cells, single concentration; SteadyGlo, 24 h; inhibition, % at 12.6 µM; 1.2% of 360,000 active;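 active = mean replicate inhibition at least 60% with every replicate also reaching 60%; inconclusive = only one of the two criteria is met; inactive = mean below 60% and not all replicates reaching 60%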;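 also: luciferase light reporting Pax8 driven TPO promoter activity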
Numbers stand for hits; [ ] = another dose, or the depositor's remark.

`Cc1cccc(N(C)S(=O)(=O)c2ccc(-c3cc(C)no3)s2)c1` gave Env fusion inh inactive, F508del corr 11.9, GAA850 FXN act inactive, EWS-Fli block 53.6 and PAX8 reporter inactive.
For CCC(=O)N1CCCc2cc(S(=O)(=O)N3CCN(c4ccccc4F)CC3)ccc21 the results were Env fusion inh 40.9, F508del corr inactive, GAA850 FXN act inactive, EWS-Fli block inactive and PAX8 reporter inactive.
Screening CCCCN1C(=O)/C(=C/C=C2\SCCN2C)SC1=S returned Env fusion inh inactive, F508del corr inactive, GAA850 FXN act 9.8, EWS-Fli block inactive and PAX8 reporter inactive.
Screening CC(Sc1nc2cc([N+](=O)[O-])ccc2n1-c1ccc(F)cc1)C(=O)NCc1ccc2c(c1)OCO2 (stereo not drawn) returned Env fusion inh 94, GAA850 FXN act inactive and PAX8 reporter inactive.
For C[C@@H]1CN([C@H](C)CO)C(=O)c2cc(NC(=O)Nc3ccc(F)cc3)ccc2O[C@@H](C)CCCCO[C@H]1CN(C)S(=O)(=O)c1ccc(F)cc1 the results were Env fusion inh inactive, F508del corr inactive, EWS-Fli block inactive and PAX8 reporter 85.6.
Screening C[C@@H]1CN([C@H](C)CO)C(=O)c2cc(C3=CCCC3)cnc2O[C@@H]1CN(C)Cc1cccc(F)c1 returned Env fusion inh inactive, F508del corr inactive, EWS-Fli block inactive and PAX8 reporter inactive.
Screening C[C@H]1CN([C@@H](C)CO)C(=O)Cc2cc(NS(=O)(=O)c3cccs3)ccc2O[C@@H]1CN(C)Cc1ccncc1 returned Env fusion inh inactive, F508del corr inactive, EWS-Fli block inactive and PAX8 reporter inactive.
COCC(=O)N1CC2(C1)CN(C(=O)Nc1ccccc1F)[C@@H](CO)c1c2c2ccc(OC)cc2n1C was read as F508del corr inactive and EWS-Fli block inactive.
`C[C@@H]1CN([C@H](C)CO)C(=O)c2cccc(NS(=O)(=O)c3ccc(F)cc3)c2O[C@H]1CN(C)Cc1ccc(-c2ccccc2)cc1` gave Env fusion inh inactive, F508del corr inactive, EWS-Fli block inactive and PAX8 reporter inactive.
`O=C(Nc1ccccc1F)N1C[C@@H]2[C@H](c3ccccc31)[C@H](CO)N2C(=O)c1ccccn1` gave F508del corr inactive, EWS-Fli block inactive and PAX8 reporter inactive.
For C[C@@H]1CN([C@@H](C)CO)C(=O)Cc2cc(NS(=O)(=O)c3cccs3)ccc2O[C@@H]1CN(C)Cc1ccccc1 the results were Env fusion inh inactive, F508del corr inactive, EWS-Fli block inactive and PAX8 reporter inactive.
CC(CC(=O)c1cccs1)CC(=O)c1cccs1 was read as F508del corr inactive, GAA850 FXN act inactive and EWS-Fli block inactive.
`CCN1C(=C2C(=O)c3ccccc3C2=O)C=Cc2ccccc21` gave Env fusion inh inactive and GAA850 FXN act inactive.
Screening C[C@H](CO)N1C[C@H](C)[C@@H](CN(C)CC2CC2)Oc2ccc(NS(C)(=O)=O)cc2CC1=O returned Env fusion inh 57.6[16.7 µM], F508del corr inactive, EWS-Fli block inactive and PAX8 reporter inactive.
O=C(c1c[nH]c2ccccc12)C(Cl)c1ccccc1 (stereo not drawn) was read as Env fusion inh inactive, F508del corr inactive, GAA850 FXN act inactive, EWS-Fli block inactive and PAX8 reporter 81.
For C[C@H]1CN([C@@H](C)CO)C(=O)c2cccc(NC(=O)Nc3ccc4c(c3)OCO4)c2O[C@@H]1CN(C)C(=O)Nc1ccccc1 the results were Env fusion inh inactive, F508del corr inactive, EWS-Fli block inactive and PAX8 reporter inactive.
`C#Cc1ccc([C@H]2C=C(C(=O)Nc3ccccc3)O[C@@H](OCCCCO)C2)cc1` gave Env fusion inh inactive, F508del corr inactive, EWS-Fli block inactive and PAX8 reporter inactive.
`O=C(/C=C/c1ccncc1)c1ccc(NC(=O)c2ccccc2F)cc1` gave GAA850 FXN act 12.
Screening COC(=O)c1ccc(CNC(=O)Cn2cnnn2)cc1 returned Env fusion inh inactive, F508del corr inactive, GAA850 FXN act inactive, EWS-Fli block inactive and PAX8 reporter inactive.
For COc1ccc(CNC(=O)N(C)C[C@H]2OCc3ccccc3-c3c(n(C)c4ccccc34)C(=O)N([C@H](C)CO)C[C@@H]2C)cc1 the results were Env fusion inh 68[16.7 µM], F508del corr inactive, EWS-Fli block inactive and PAX8 reporter inactive.
For COc1cccc(/C=N/NC(=O)c2cc(-c3ccccn3)nc3ccccc23)c1O the results were Env fusion inh inactive, F508del corr inactive, GAA850 FXN act inactive, EWS-Fli block inactive and PAX8 reporter 68.
Cc1nn(Cc2c(F)c(F)c(F)c(F)c2F)c(C)c1NC(=O)c1c(-c2ccccc2)nn(-c2ccccc2)c1C was read as Env fusion inh 95 and GAA850 FXN act inactive.
For C#CCN(C[C@@H]1[C@@H](OC(=O)NC2CCCC2)[C@@H](OC(=O)NC2CCCC2)Cn2c(=O)ccc(=O)n21)S(=O)(=O)c1ccc(C)cc1 the results were Env fusion inh inactive, F508del corr inactive, GAA850 FXN act inactive, EWS-Fli block 68 and PAX8 reporter 96.
Screening Cc1ccc(S(=O)(=O)N(C)C[C@@H]2OCCCC[C@H](C)Oc3ccc(NC(=O)Nc4ccc(F)cc4)cc3C(=O)N([C@H](C)CO)C[C@@H]2C)cc1 returned Env fusion inh inactive, F508del corr inactive, EWS-Fli block inactive and PAX8 reporter 60.7.
For CCNC(=O)C[C@H]1CC[C@@H]2[C@@H](COc3ccc(NC(=O)Nc4cccc(C)c4)cc3C(=O)N2C)O1 the results were Env fusion inh inactive, F508del corr inactive, EWS-Fli block inactive and PAX8 reporter inactive.
C[C@@H]1CCCCO[C@H](CN(C)Cc2ccncc2)[C@H](C)CN([C@@H](C)CO)C(=O)c2cc(NC(=O)Nc3cccc4ccccc34)ccc2O1 was read as Env fusion inh inactive, F508del corr inactive and EWS-Fli block inactive.
`CCC1(c2ccccc2)NC(=O)N(CC(=O)Nc2cc(S(=O)(=O)N3CCCCC3)ccc2OC(C)C)C1=O` (stereo not drawn) gave Env fusion inh 98, F508del corr inactive, GAA850 FXN act inactive, EWS-Fli block inactive and PAX8 reporter inactive.
For C(=Cc1c[nH]c2ccccc12)c1nccc2ccccc12 the results were Env fusion inh inactive, F508del corr inactive, GAA850 FXN act inactive, EWS-Fli block inactive and PAX8 reporter inactive.
`Cc1ccc(S(=O)(=O)Nc2ccc3c(c2)C(=O)N([C@@H](C)CO)C[C@@H](C)[C@@H](CN(C)S(=O)(=O)c2ccc(F)cc2)OCCCC[C@@H](C)O3)cc1` gave Env fusion inh inactive, F508del corr inactive, EWS-Fli block inactive and PAX8 reporter 68.
Screening COc1cccc(S(=O)(=O)N2CC[C@@H]3[C@@H](CO)Nc4ccc(-c5ccccc5OC)cc4[C@@H]32)c1 returned F508del corr inactive, EWS-Fli block inactive and PAX8 reporter 80.4.
For COc1cc(-c2nc(-c3cccc(C)c3)no2)cc(OC)c1OC the results were Env fusion inh inactive and GAA850 FXN act inactive.
